From PubChem BioAssay (Tox21) come the findings set out here.

Inconclusive results are not listed. A call without a number means that no potency is given here. Activity calls are given as the source filed them. Calls follow the shape of the dose curve; as a rule, active = well fitted curve in the direction sought with a large enough effect in the repeat runs; inconclusive = weak or mixed curves; inactive = no such curve, though single readings can be large; an effect the other way counts as inactive or inconclusive.
Also: nearly all actives have a fitted effect of over 40% in size.
Potency is read from the fitted curve at half-maximal effect.

The first experiment addresses Nuclear receptor subfamily 1 group I member 2 (Homo sapiens) (UniProt O75469). The experiment can be described thus: CYP3A4 induction through human pregnane X receptor (PXR) by small molecules, qHTS assay (AID 1346984). The settings on record: DPX-2 HepG2 PXR, CYP3A4-luciferin luminescence, 24 h; series mostly up to 46.1 µM. In a few lines:
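Quantitative HTS in DPX-2 cells, i.e. HepG2 transfected with PXR response element and CYP3A4-promoter luciferase. Compounds in DMSO incubated 24hr at 37C; then P450-Glo CYP3A4 substrate, 3uM final, 3hr; One-Glo luminescence.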
For the compound `CC(C)CN(C[C@@H](O)[C@H](Cc1ccccc1)NC(=O)O[C@@H]1CCOC1)S(=O)(=O)c1ccc(N)cc1`, the Potency result was “inactive”. For `CC(C(=O)O)c1ccc(N2Cc3ccccc3C2=O)cc1` (stereo unspecified), the Potency result was “inactive”.

With `CC(C)CN(C[C@@H](OP(=O)(O)O)[C@H](Cc1ccccc1)NC(=O)O[C@H]1CCOC1)S(=O)(=O)c1ccc(N)cc1`, the Potency result was “inactive”. In the case of `Cc1cc(O)c2c(c1)O[C@@]1(C)CC[C@H]3C(C)(C)CCCC34CO[C@@H]2[C@H]41` (stereo partly specified), the Potency entry was “inactive”. Consider `CN1C(=O)CN2CCc3ccccc3C2c2cc(Cl)ccc21` (stereo unspecified), for which the Potency is 3.16 µM (active).

For the compound `CC(=O)[C@]1(O)Cc2c(O)c3c(c(O)c2[C@@H](O[C@H]2C[C@H](N)[C@H](O)[C@H](C)O2)C1)C(=O)c1c(O)cccc1C3=O`, the Potency result was “inactive”.

Another experiment has the same target. The experiment can be described thus: Human pregnane X receptor (PXR) activation by small molecules, qHTS assay (AID 1346985). Conditions: DPX-2 HepG2 CYP3A4-luciferase, 24 h; series mostly up to 38.3 µM. In a few lines: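 DPX-2 cells (HepG2 co-transfected with a PXR response element and a CYP3A4-promoter luciferase construct) were seeded at 2,000 per well, rested 5 hr at 37C, then exposed to DMSO-dissolved compounds for 24 hr. Activation was read as luciferase luminescence.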
(In general: qHTS replaces the single test concentration by a dilution series.)
Consider `CC(C)CN(C[C@@H](O)[C@H](Cc1ccccc1)NC(=O)O[C@@H]1CCOC1)S(=O)(=O)c1ccc(N)cc1`, for which the Potency was 2.82 µM (active).

Consider `CCC(=O)NCCC1CCc2ccc3c(c21)CCO3` (stereo unspecified), for which the Potency was 28.2 µM (active). As to `CC(C(=O)O)c1ccc(N2Cc3ccccc3C2=O)cc1` (stereo unspecified), the Potency result is “inactive”. Take `CC[C@@H]1/C=C(\C)C[C@H](C)C[C@H](OC)[C@H]2O[C@@](O)(C(=O)C(=O)N3CCCC[C@H]3C(=O)O[C@H](/C(C)=C/[C@@H]3CC[C@@H](Cl)[C@H](OC)C3)[C@H](C)[C@@H](O)CC1=O)[C@H](C)C[C@@H]2OC`: the Potency result was “inactive”. For the compound `CC[C@@H](C(=O)[C@@H](C)[C@@H](O)[C@H](C)[C@@H]1O[C@@H]([C@@H](CC)C(=O)O)CC[C@@H]1C)[C@H]1O[C@]2(C=C[C@@H](O)[C@]3(CC[C@@](C)([C@H]4CC[C@](O)(CC)[C@H](C)O4)O3)O2)[C@H](C)C[C@@H]1C`, the Potency result was “inactive”.
